# HGIII-sPLA2 inh: human group III sPLA2 inhibitors, primary screen, biochemical, QFRET, BODIPY PC-A2 liposome substrate; Group 3 secretory phospholipase A2 (Homo sapiens), Q9NZ20; QFRET BODIPY PC-A2 liposome hydrolysis, fluorescence; inhibition, % at 12.2 µM; 370,000 tested, 0.56% active;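 active = inhibition above mean plus 3 SD of compounds lying within the high and low control bounds, cut at about 19% in these data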;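 note: 0% = median of test compound wells and 100% = no enzyme DMSO wells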
# KLK7 zymogen act: proKLK7 zymogen activators, primary screen, biochemical, fluorescence intensity | Kallikrein-7 (Homo sapiens), P49862 | purified proKLK7, EDANS-DABCYL substrate fluorescence; 100% is mature enzyme control, 0% vehicle | activation, % at 7 µM | 370,000 tested, 0.9% active | AID 652039, 2013;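 active = activation above the mean of all tested compounds plus 3 SD, computed per campaign excluding outliers beyond control limits, cut at about 13% in these data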
# ADAM17 inh: ADAM17 inhibitors, primary screen, biochemical, QFRET. Disintegrin and metalloproteinase domain-containing protein 17 (Homo sapiens), P78536. recombinant ADAM17, EDANS/DABCYL FRET peptide cleavage. inhibition, % at 6.95 µM. 370,000 tested, 0.83% active;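 active = inhibition above the mean of compounds lying between control limits plus 3 SD, set per campaign, cut at about 8.5% in these data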;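 note: 0% = DMSO-only wells as the low control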
# Target sequence (P78536 215-824 limits assumed): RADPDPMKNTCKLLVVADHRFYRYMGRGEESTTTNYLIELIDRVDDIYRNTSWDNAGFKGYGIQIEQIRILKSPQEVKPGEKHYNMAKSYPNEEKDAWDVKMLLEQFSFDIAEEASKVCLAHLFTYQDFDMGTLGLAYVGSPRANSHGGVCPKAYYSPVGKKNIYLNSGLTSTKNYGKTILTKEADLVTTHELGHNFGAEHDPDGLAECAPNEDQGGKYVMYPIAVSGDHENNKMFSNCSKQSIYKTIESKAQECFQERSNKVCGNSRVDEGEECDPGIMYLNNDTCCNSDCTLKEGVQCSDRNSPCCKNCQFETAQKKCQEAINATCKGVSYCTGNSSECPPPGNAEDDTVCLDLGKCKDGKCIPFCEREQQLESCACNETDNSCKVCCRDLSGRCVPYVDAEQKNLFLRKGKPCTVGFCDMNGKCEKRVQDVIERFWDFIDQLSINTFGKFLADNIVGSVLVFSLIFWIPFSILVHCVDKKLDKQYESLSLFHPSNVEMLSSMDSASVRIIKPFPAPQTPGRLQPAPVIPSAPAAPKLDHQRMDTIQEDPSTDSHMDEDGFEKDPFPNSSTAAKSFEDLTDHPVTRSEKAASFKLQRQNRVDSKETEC
# PLCb3 inh: human PLC-beta3 inhibitors, primary screen, biochemical, fluorescence | 1-phosphatidylinositol 4,5-bisphosphate phosphodiesterase beta-3 (Homo sapiens), Q01970 | Purified PLC-beta3, fluorogenic substrate | inhibition, % at 12.2 µM | 370,000 tested, 0.18% active | AID 720704, 2013; in the data active = inhibition above about 11%;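 note: 0% = median of compound wells on plate and 100% = full blocker control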
# PLC-gamma1 inh: PLC-gamma1 enzyme inhibitors, primary screen, biochemical, fluorescence, purified enzyme | 1-phosphatidylinositol 4,5-bisphosphate phosphodiesterase gamma-1 (Homo sapiens), P19174 | fluorogenic substrate | inhibition, % at 12.2 µM | 370,000 tested, 0.84% active; in the data active = inhibition above about 9.5%
# ADAM10 inh: human ADAM10 inhibitors, primary screen, biochemical, QFRET, HTS. AID 720582, 2013. recombinant ADAM10, EDANS/DABCYL FRET peptide cleavage, 3 h. Disintegrin and metalloproteinase domain-containing protein 10 (Homo sapiens), O14672. 370,000 tested, 0.62% active. inhibition, % at 7 µM;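 active = inhibition above a per-campaign cutoff equal to the mean of compounds falling between control-based bounds plus 3 SD, cut at about 20% in these data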;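 note: 0% = DMSO wells while the 100% control is not disclosed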
# proKLK7 act conf: proKLK7 zymogen activators, confirmation, biochemical, fluorescence intensity, triplicate | shares compounds with KLK7 zymogen act | purified proKLK7, EDANS-DABCYL substrate fluorescence; scaled: vehicle 0, mature enzyme 100 | activation, % at 7 µM | 3,200 tested, 68% active;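 active = activation, as change over the incubation, above the mean of all tested compounds plus 3 SD, cut at about 13% in these data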
# EDANS-DABCYL int: EDANS-DABCYL substrate optical interference, artefact control for kallikrein-7 zymogen activator project, biochemical, fluorescence intensity, high throughput; no enzyme, 4 h; solvent 0%, active enzyme control 100%; AID 686952, 2013; shares compounds with KLK7 zymogen act; 3,200 tested, 80% active; activation, % at 7 µM;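 active = activation above the all-compound mean plus 3 SD, ignoring values outside control-based bounds, cut at about 4.8% in these data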;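 note: value is the 4 h activation minus the activation read at time zero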
# Active calls of the source: *; i = inactive; . = no result given. Compounds with a hit are over-represented: about 3.4% of the library has one in this group of screens.
SMILES,HGIII-sPLA2 inh,KLK7 zymogen act,ADAM17 inh,PLCb3 inh,PLC-gamma1 inh,ADAM10 inh,proKLK7 act conf,EDANS-DABCYL int
COC(=O)CSc1cc(SCC(=O)OC)c(C#N)c(SCC(=O)OC)c1,-7,1,0,-13,-10,-18,.,.
C[C@H]1Cn2cnc(C(=O)N3CCN(C(=O)OC(C)(C)C)CC3)c2C(=O)N1,6,0,-4,1,1,-16,.,.
COc1ccc(C(=O)O)cc1S(=O)(=O)NCc1ccncc1,13,0,-5,2,3,-4,.,.
O=c1c2ccccc2[nH]c2ccccc12,9,17*,i,i,-420,i,17*,24*
CCNC(=S)N1CCc2cc(OC)c(OC)cc2C1COc1ccccc1OC (stereo not drawn),2,58*,-129,-327,-200,-387,30*,36*
O=C(CCCN1C(=O)/C(=C\c2cccs2)SC1=S)Nc1cccc(C(=O)O)c1,0,0,-2,1,0,-1,.,.
O=C(NN1CCOCC1)c1cc(-c2cccs2)nc2ccccc12,-1,37*,i,i,i,i,33*,36*
CCn1c(/C=C/c2cc(Br)ccc2O)nc2ccccc2c1=O,-19,1,8,-131,-96,13,.,.
C[C@H]1CN([C@@H](C)CO)C(=O)c2cc(NC(=O)c3ccncc3)ccc2O[C@H]1CN(C)Cc1ccc(C(=O)O)cc1,-1,0,-1,4,1,1,.,.
Cn1c(C(=O)NCC2CCCO2)cc2c(=O)n3ccccc3nc21 (stereo not drawn),-1,59*,i,i,i,i,68*,73*
Cc1ccc2occ(/C=N/NC(=O)c3ccc(O)cc3)c(=O)c2c1,-9,23*,-3,-16,-3,-3,53*,51*
COC(=O)c1ccc2c(C)c(C(C)(C)O)[nH]c2c1,-10,28*,i,i,i,i,67*,63*
COCCn1c(-c2ccco2)nc2nc3ccccc3nc21,7,43*,i,i,i,i,62*,82*
CCOC(=O)c1ccc(NC(=O)c2ccc(CN3CCc4ccccc4C3)cc2)cc1,1,0,0,-9,3,8,.,.
Nc1nc2ncccc2cc1C(=O)NC1CC1,1,25*,i,-469,-415,i,28*,27*
O=C(NNC(=S)NCc1ccccc1)c1ccc(Br)cc1,3,0,0,-4,0,11,.,.
Cc1cccc(CCNC(=O)CCS(=O)(=O)c2ccc(Br)cc2)c1,-4,0,0,4,2,11,.,.
CCNC(=S)N1CCc2cc(OC)c(OC)cc2C1COc1ccc(OC)cc1 (stereo not drawn),2,0,3,-6,-1,4,.,.
O=C(N/N=C1\CCS(=O)(=O)c2ccc(F)cc21)c1ccc(O)cc1,-1,0,-5,-7,-3,4,.,.
N=c1c(S(=O)(=O)c2ccc(F)cc2)cc2c(=O)n3ccccc3nc2n1CC1CCCO1 (stereo not drawn),0,-1,-62,-79,-42,-203,.,.
COCc1cc(C)nc(SCC(=O)Nc2nc(C)cs2)c1C#N,-1,76*,-16,i,-424,-24,140*,136*
O=S1(=O)CC(N2CCCC2)CN1Cc1cn(Cc2ccc(C(F)(F)F)cc2)nn1 (stereo not drawn),-7,0,-1,2,-1,-4,.,.

# From PubChem BioAssay
